A short description of assay [1]: inhibitors of TNFa-induced NFkB p65 translocation, primary screen, imaging, HUVEC, MLSMR starter and 10KST1 sets (AID 438).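 Also: compound added about 3h40 before a 20 min TNFalpha stimulation.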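 As to inhibition: signal is the nuclear over cytoplasmic p65 intensity ratio per well.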 The settings on record: HUVEC TNFa-induced p65 nuclear translocation; cell count: measured here: nuclei count (cytotoxicity indicator), at 2.08 µM; inhibition: at 2 µM, stronger effect = higher value, 0% TNFa-plus-vehicle, 100% no-TNFa wells.
The nature of assay [2]: inhibitors of mutant huntingtin aggregation, primary screen, imaging, exon1htt(103Q)mCFP cells, high-content imaging (AID 483;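 active = visual image review flags a hit and inhibition of aggregation exceeds 20%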;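 also: compound exposure lasted 3 days before fixation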;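 as to nuclei count: percent of the per-plate median nuclei count of sample wells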). The settings on record: exon1htt(103Q)mCFP cell line, aggregate imaging, at 2 µM; inhibition of aggregation: stronger effect = higher value; nuclei count: measured here: cell count, toxicity.
The nature of assay [3]: inhibitors of E-selectin induction by TNFa, primary screen, imaging, HUVEC, immunofluorescence, MLSMR starter and 10KST1 sets (AID 487;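 active = visually confirmed hit in the image check and inhibition above 20%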;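 as to inhibition: signal is fraction of cell area covered by stained E-selectin grains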;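 as to nuclei count: 100% = median nuclei count of all wells on the same plate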). The following applies: HUVEC TNFalpha-induced E-selectin immunofluorescence imaging, at 2 µM; inhibition: stronger effect = higher value; nuclei count: measured here: cell number, toxicity.
Assay [4] deals with Voltage-gated potassium channel subunit beta-2 (Rattus norvegicus) (UniProt P62483). The assay is described as follows: KvBeta enzyme negative modulators, primary screen, biochemical, NADPH fluorescence (AID 622;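 active = fluorescence slope higher than the sample average by over 3 SD, cut at about -0.22 in these data, passing the limit was not always enough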;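 also: slope of raw intensity against log time taken from 70 to 1610 s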). The following applies: recombinant KvBeta, 4-cyanobenzaldehyde reduction, at 10 µM, stronger effect = higher value.
Voltage-gated potassium channel subunit beta-2 (Rattus norvegicus), sequence (P62483 whole entry, looked up): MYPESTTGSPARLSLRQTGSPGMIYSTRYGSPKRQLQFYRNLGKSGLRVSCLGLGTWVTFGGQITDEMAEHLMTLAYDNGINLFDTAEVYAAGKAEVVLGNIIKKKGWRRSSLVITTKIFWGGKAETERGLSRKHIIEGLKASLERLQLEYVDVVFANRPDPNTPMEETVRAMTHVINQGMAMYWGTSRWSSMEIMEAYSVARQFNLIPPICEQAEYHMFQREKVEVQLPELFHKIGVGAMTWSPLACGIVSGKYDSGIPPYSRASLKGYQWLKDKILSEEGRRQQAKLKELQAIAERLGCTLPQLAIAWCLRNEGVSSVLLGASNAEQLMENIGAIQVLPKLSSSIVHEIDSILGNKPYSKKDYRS
For assay [5] the target is unchanged. The assay is described as follows: KvBeta positive modulators, primary screen, biochemical, NADPH fluorescence (AID 623;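 active = NADPH fluorescence slope more negative than the mean of all samples by about 3 SD, 99.7% confidence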;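 also: fluorescence intensity change per second fitted from 20 to 320 s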). The settings on record: Recombinant KvBeta, NADPH fluorescence decrease slope, 10 min; at 10 µM; stronger effect = lower value.
Assay [6] deals with Alpha-2C adrenergic receptor (Homo sapiens) (UniProt P18825). The assay is described as follows: modulators of alpha2C/GIRK thallium flux, primary screen, cell-based, HEK293 alpha2C/GIRK1/2 (AID 624;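 active = fluorescence slope after compound addition differing from the mean of all screened samples at 99.7% confidence, in either direction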;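 also: slope of fluorescence ratio to pre-addition baseline per second over 15 to 24 s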). The following applies: thallium flux BTC fluorescence, at 10 µM, actives lie on both sides.
Alpha-2C adrenergic receptor (Homo sapiens), sequence (P18825 whole entry, looked up): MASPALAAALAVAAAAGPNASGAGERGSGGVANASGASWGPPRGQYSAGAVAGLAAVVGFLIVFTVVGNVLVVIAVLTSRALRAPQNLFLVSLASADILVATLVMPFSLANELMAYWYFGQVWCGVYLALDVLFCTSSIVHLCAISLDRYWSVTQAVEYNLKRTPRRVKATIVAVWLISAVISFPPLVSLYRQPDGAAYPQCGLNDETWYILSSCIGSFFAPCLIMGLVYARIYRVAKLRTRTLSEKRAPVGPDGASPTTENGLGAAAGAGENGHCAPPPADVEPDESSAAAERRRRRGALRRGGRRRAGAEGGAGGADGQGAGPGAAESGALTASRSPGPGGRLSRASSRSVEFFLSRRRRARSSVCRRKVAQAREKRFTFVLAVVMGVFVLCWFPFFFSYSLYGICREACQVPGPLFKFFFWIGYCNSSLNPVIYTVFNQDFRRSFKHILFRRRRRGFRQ
Assay [7] is described as follows: inhibitors of Sendai virus-induced IRF3 signaling, primary screen, TLR/RLR signaling modifier project, cell-based, Sendai virus stimulus, luciferase, 10K MLSCN set (AID 602276;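 active = inhibition at or above 50% at 10 µM; inactive = inhibition below 50%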;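 also: firefly luciferase from ISG56 promoter only with Renilla not read in this screen; 0% = Sendai virus plus DMSO and 100% = medium plus DMSO without virus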). The settings on record: HEK293 RL24 IRF3 luciferase reporter, at 10 µM, stronger effect = higher value.
Assay [8] in a line: inhibitors of poly I:C-induced TLR3 signaling, primary screen, cell-based, poly I:C stimulus, luciferase, 10K MLSCN set (AID 602277;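 active = inhibition of the reporter signal at or above 50%; inactive = inhibition below 50%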). The settings on record: HEK293-TLR3 RL24 IRF3 luciferase reporter, at 10 µM, stronger effect = higher value. (In general: Reporter assays use an easily measured gene product as a stand-in for the process of interest.)

The text below walks through data of PubChem BioAssay.

The structures appear in SMILES notation. Active and inactive are the calls of the source.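 The calls were made as follows, unless noted: active = inhibition above 20% together with a positive visual image hit; inconclusive = visual image hit but inhibition not above 20%; inactive = no visual image hit.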

With `COc1cccc(C(=O)Nc2ncc3c(n2)CC(C)CC3=O)c1` (centres undefined), the cell count in assay [1] is 390. Besides, the inhibition (commonly the relative decrease from the control value, in per cent) in assay [1] is 2.5% (inactive); in assay [3], -0.5% (inactive); in assay [7], -6.66% (inactive); in assay [8] it was -7.05% (inactive). The inhibition of aggregation in assay [2] was 3% (inactive). Also, the nuclei count in assay [2] was determined as 95.8%; in assay [3], 88.1%. The fluorescence slope in assay [4] was -0.592 (inactive). Moreover, the NADPH fluorescence slope in assay [5] is -5.1e-05 (inactive). Also, the slope in assay [6] is 0.00534 (inactive).
Take `Cc1ccc(-n2ncc3c(=O)[nH]c(SCC(=O)N4CCN(c5ccccc5)CC4)nc32)cc1`: in assay [1], the cell count is 229. The inhibition is -8.5% (inactive) in assay [1], -22.6% (inactive) in assay [3], 9.1% (inactive) in assay [7] and 23.7% (inactive) in assay [8]. In assay [2], the inhibition of aggregation is 12.5% (inactive). Also, the nuclei count in assay [2] was 93.6%; in assay [3] it was 118%. In addition, the fluorescence slope in assay [4] is -0.358 (inactive). Besides, the NADPH fluorescence slope in assay [5] is -1.3e-05 (inactive). In assay [6], the slope was 0.00346 (inactive).
Take `COc1ccc(N(C(=O)c2ccco2)C(C(=O)NC2CCCC2)c2ccc(N(C)C)cc2)cc1OC` (centres undefined): the cell count in assay [1] worked out at 596. The inhibition is -18.8% (inactive) in assay [1], -96.5% (inactive) in assay [3], 3.23% (inactive) in assay [7] and 27.3% (inactive) in assay [8]. The inhibition of aggregation in assay [2] is -35.5% (inactive). For the same compound, the nuclei count in assay [2] turned out to be 116%; in assay [3] it was 109%. In addition, the fluorescence slope in assay [4] was -0.48 (inactive). Moreover, in assay [5], the NADPH fluorescence slope was 3.2e-05 (inactive). The slope in assay [6] is 0.00496 (inactive).
Take `O=C(Nc1ccc(-c2noc(-c3cccs3)n2)cc1)c1cccnc1`: the cell count in assay [1] is 595. For the same compound, the inhibition is 8.2% (inactive) in assay [1], -49.2% (inactive) in assay [3], -67.5% (inactive) in assay [7] and -122% (inactive) in assay [8]. The inhibition of aggregation in assay [2] is 28% (inactive). The results for the nuclei count in assay [2] and in assay [3] were 115% and 95.8%, respectively. Besides, in assay [4], the fluorescence slope is -0.474 (inactive). In addition, in assay [5], the NADPH fluorescence slope is 2.2e-05 (inactive). Moreover, in assay [6], the slope was 0.00649 (inactive).
Turning to `COc1ccccc1Nc1nc2ccccc2[nH]1`, the cell count in assay [1] turned out to be 654. Further, the inhibition is 4.7% (inactive) in assay [1], -12.4% (inactive) in assay [3], -19.5% (inactive) in assay [7] and -54.9% (inactive) in assay [8]. Moreover, the inhibition of aggregation in assay [2] is 4.6% (inactive). Besides, the nuclei count in assay [2] was 94.6%; in assay [3] it was 96.8%. Besides, the fluorescence slope in assay [4] is -0.427 (inactive). Besides, the NADPH fluorescence slope in assay [5] is -3.7e-06 (inactive). Moreover, the slope in assay [6] is 0.00559 (inactive).
For the compound `CC1(C)CC(=O)C(CC2=C(O)CC(C)(C)CC2=O)=C(O)C1`, the cell count in assay [1] amounted to 628. Further, the inhibition in assay [1] was -6.7% (inactive); in assay [3], -24.2% (inactive); in assay [7], 7.41% (inactive); in assay [8], 23.2% (inactive). Further, the inhibition of aggregation in assay [2] was 15.8% (inactive). Moreover, the values for the nuclei count in assay [2] and in assay [3] were 90.9% and 112%, respectively. The fluorescence slope in assay [4] was -0.386 (inactive). In addition, the NADPH fluorescence slope in assay [5] was -1.3e-05 (inactive). Besides, in assay [6], the slope is 0.00397 (inactive).
For the compound `CCOc1ccc(Cc2nn[nH]n2)cc1`, in assay [1], the cell count was determined as 663. Further, the inhibition in assay [1] was -3.2% (inactive); in assay [3], -38.6% (inactive); in assay [7] it was 9.13% (inactive); in assay [8] it was 16.7% (inactive). Besides, in assay [2], the inhibition of aggregation was 10.3% (inactive). Also, the values for the nuclei count in assay [2] and in assay [3] were 90.5% and 141%, respectively. In addition, the fluorescence slope in assay [4] is -0.47 (inactive). For the same compound, in assay [5], the NADPH fluorescence slope is -0.000245 (inactive). In assay [6], the slope is 0.00563 (inactive).
Turning to `Nn1c(SCc2csc(-c3ccccc3)n2)nnc1-c1cccs1`, in assay [1], the cell count was found to be 387. The inhibition in assay [1] is -14% (inactive); in assay [3], -37.9% (inactive); in assay [7], 31% (inactive); in assay [8], 30.9% (inactive). Moreover, the inhibition of aggregation in assay [2] was -10.8% (inactive). Further, the values for the nuclei count in assay [2] and in assay [3] were 93.3% and 116%, respectively. The fluorescence slope in assay [4] is -0.454 (inactive). The NADPH fluorescence slope in assay [5] is -7.1e-06 (inactive). The slope in assay [6] was 0.00728 (inactive).
In the case of `O=C(CSc1nnnn1C1CCCCC1)N1CCc2ccccc21`, the cell count in assay [1] worked out at 348. For the same compound, the inhibition in assay [1] is 0.8% (inactive); in assay [3], 1.9% (inactive); in assay [7] it was 9.99% (inactive); in assay [8] it was -10% (inactive). Also, in assay [2], the inhibition of aggregation is -13.7% (inactive). Further, the nuclei count was 101% in assay [2] and 120% in assay [3]. In addition, the fluorescence slope in assay [4] was -0.566 (inactive). For the same compound, in assay [5], the NADPH fluorescence slope was -4e-05 (inactive). Also, the slope in assay [6] was 0.00388 (inactive).
